Assay results published in PubChem BioAssay (EPA / NIEHS).
Calls of active or inactive are those of the source. Rule for the calls: active = hit-call score of the fitted dose curve at least 0.9, where 1 is the maximum; inactive = score below 0.9.

test: CCTE_Shafer_MEA_acute_per_network_burst_spike_number_mean: CCTE's Neural Acute Assay for Average Number of Spikes in a Network Burst, Shafer Lab (AID 2284019)
Method: CCTE_Shafer_MEA_acute assay is conducted using Axion Biosystems 48 well microelectrode array (MEA) plates and Maestro recording system. Each well of the MEA plate contains a grid of 16 microelectrodes embedded in the culture surface. Electrically active cells, such as neurons, can be cultured over the electrodes, and electrical activity in these cells can be recorded extracellularly. The spontaneous firing of neurons is captured from each electrode on a microsecond timescale providing both temporally and spatially precise data. […] The CCTE_Shafer_MEA_acute assay uses primary cultures of rat cortical neurons. As these cultures mature over time, neural networks develop functional activity and form cohesive networks in which electrical activity can be highly coordinated. Baseline 40-minute recordings are made on days post-plating 13 or 15, followed by a secondary 40-minute recording after chemical exposure.CCTE_Shafer_MEA_acute_per_network_burst_spike_number_mean is a component of the CCTE_Shafer_MEA_acute assay. It measures the average number of spikes (action potential firings) in a network burst (temporally-clustered group of spikes across multiple electrodes) as the total number of spikes in a network burst divided by the number of network bursts during a recording in a microelectrode array (MEA) using Axion Biosystems Maestro 768 channel amplifier with the AxIS adaptive spike detector. The recordings before and after chemical treatment are used to calculate a percent change in the mean number of spikes in a network burst in each well.Data from the assay component CCTE_Shafer_MEA_acute_per_network_burst_spike_number_mean was analyzed into 1 assay endpoint. This assay endpoint, CCTE_Shafer_MEA_acute_per_network_burst_spike_number_mean, was analyzed in the negative analysis fitting direction relative to DMSO as the negative control and baseline of activity. Using a type of functional reporter, gain or loss-of-signal activity can be used to understand electrical activity.
Spontaneous activity in the cortical cultures was recorded using an Axion Biosystems Maestro 768 channel amplifier and Axion Integrated Studios (AxIS) v1.8 (or later) software. The amplifier recorded from all channels simultaneously (gain = 1200 x; sampling rate = 12.5 kHz/channel): raw signals were filtered with a Butterworth band-pass filter (300-5000 Hz), which filters out slower local field potentials leaving only fast potentials, i.e., "spikes", arising from extracellular currents associated with action potentials (Pine 2006; Wheeler and Nam 2011). On-line spike detection of filtered signals was conducted with the AxIS adaptive spike detector, using a threshold of 8x the root mean squared (rms) noise on each channel. Any electrodes with rms noise levels greater than 5 uV were grounded (e.g., no data were recorded). Once grounded, an electrode was grounded for the duration of the experiment. All recordings were conducted at 37 C. Wells were deemed usable if on the day of the exposure >/= 10 electrodes were active (defined as >/= 5 spikes/min). On DIV 13 or 15, a minimum of three wells from one cortical culture preparation were treated with each compound (0.03-40 uM). Prior to recording baseline activity, each mwMEA plate was placed in the Maestro at 37 C and allowed to sit for 20 min while firing rates stabilized. Baseline activity (40 min) was recorded before the addition of each compound. An additional 40 min of spontaneous activity was recorded in the presence of each compound. Changes in network parameters relative to baseline were assessed following compound treatment.

Row | SMILES | outcome | AC50
1 | [N-]=[N+]=[N-] | inactive | –
2 | Cc1ccc(N)cc1N | inactive | –
3 | c1ccc2c(c1)Nc1ccccc1S2 | inactive | –
4 | COCCOCCO | inactive | –
5 | CC(Cl)(Cl)C(=O)O | inactive | –
6 | ClC1=C(Cl)C2(Cl)C3C(Cl)C(Cl)CC3C1(Cl)C2(Cl)Cl (stereo unspecified) | – | 309 nM (active)
7 | ClC(Cl)(Cl)c1ccccc1 | inactive | –
8 | CC(C)(C)c1ccccc1OP(=O)(Oc1ccccc1)Oc1ccccc1 | inactive | –
9 | CCC(C)(C)c1ccc(O)cc1 | inactive | –
10 | COP(=O)(CCC(=O)NCO)OC | inactive | –
11 | O=C(O)C1C(C(=O)O)C2(Cl)C(Cl)=C(Cl)C1(Cl)C2(Cl)Cl (stereo unspecified) | inactive | –
12 | Nc1ccc2ccccc2c1 | inactive | –
13 | CCC1(c2ccccc2)C(=O)N=C(O)NC1=O (stereo unspecified) | inactive | –
14 | CCOc1ccc(C(C)(C)COCc2cccc(Oc3ccccc3)c2)cc1 | inactive | –
15 | CCCCC(CC)COP(=O)(Oc1ccccc1)Oc1ccccc1 (stereo unspecified) | inactive | –
16 | CCOP(=S)(Oc1ccc([N+](=O)[O-])cc1)c1ccccc1 (stereo unspecified) | inactive | –
